These results are taken from PubChem BioAssay (NCI).

About 83,000 compounds went through this panel and 20% of them were active in at least one assay; those are over-represented in the sample as a whole.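 Step 1: grow cells in 96-well plates. Step 2: add test compound at a single concentration. Step 3: incubate 48 h. Step 4: record percent growth.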 A number with no mark means an inactive call. The source made the active and inactive calls. The calls were made as follows: active = growth percent below 10; inactive = the rest.

What all share (test): NCI-60 one-dose screen, 48 h (100 = growth as untreated, 0 = no growth, -100 = all killed)
Common to all, as to details: 10 µM unless noted

The subject of test [1] is EKVX NSCLC.
The test system of test [2] is SN12C renal.
Test [3] deals with UO-31 renal.
Test [4] concerns TK-10 renal.
The subject of test [5] is ACHN renal.
The subject of test [6] is A498 renal.
The test system of test [7] is CCRF-CEM leukemia.
Test [8] relates to MOLT-4 leukemia.
The test system of test [9] is SR leukemia.
Test [10] deals with CAKI-1 renal.

For the molecule `O=Cc1c[nH]c2ccc(NC(=O)OCc3ccccc3)cc12`, the growth in [1] was 106%; in [2], 90.3%; in test [3] it was 106%; in [4] it was 88.1%; in test [5], 108%; in [6], 231%. In addition, the results for the growth in test [7], in [8] and in test [9] were 83.8%, 152% and 80.4%, respectively.
As to `COC(=O)C[C@@H]1CC=CC(=O)/C1=C(O)/C=C/c1ccccc1`, the growth in test [1] was -30.8% (active); in [2] it was -41.5% (active); in [3] it was -80.8% (active); in test [4] it was -23.7% (active); in test [5], -83.3% (active); in test [10], -82.9% (active). The results for the growth in test [7], in [8] and in [9] were 10.8%, 3.09% (active) and 5.6% (active), respectively.
In the case of `O=C(/C=C/c1ccccc1)CC(c1ccccc1)N1CCOCC1` (centres undefined), the growth in test [1] was 117%; in test [2], 94.5%; in test [3] it was 61.3%; in test [4], 77%; in test [5], 87.8%; in test [10], 103%. Also, the growth was 78.4% in test [8] and -7.57% (active) in [9].
Take `COc1cc(/C=C/C(=O)N2CCN(C(=O)/C=C/c3ccccc3)CC2)cc(OC)c1OC`: the growth in test [1] is 121%; in test [2], 111%; in [3], 77.7%; in [4], 108%; in [5] it was 110%; in [10], 104%. For the same molecule, the values for the growth in test [7], in test [8] and in test [9] were 100%, 87.8% and 78.7%, respectively.
`Clc1ccc(-n2cnc3c(Cl)ncnc32)cc1Cl`: the growth in [1] was 88.5%; in test [2] it was 100%; in [3], 114%; in [4], 89.3%; in test [5], 95.7%; in test [10], 28.4%. Moreover, the growth was 82.6% in test [8] and 19.5% in [9].
For the molecule `C=C(C)[C@H]1CC/C(C)=C/CC[C@]2(C)O[C@H]2CC/C(C=O)=C\C1O` (some centres undefined), the growth in [1] was 103%; in test [2], 101%; in test [3] it was 58.1%; in [4], 106%; in test [5], 99%; in test [6], 143%. Besides, the growth was 137% in test [7], 142% in test [8] and 120% in test [9].
Consider `CC1=CC(=O)C(C(C)=Nc2ccccc2Cl)C(=O)O1` (centres undefined), for which the growth in [1] is 103%; in test [2] it was 105%; in [3], 95.8%; in test [4], 126%; in test [5], 98.1%; in [6], 85.7%. Besides, the values for the growth in test [7], in test [8] and in test [9] were 89.2%, 101% and 118%, respectively.
As for `CCc1ccc(CCN2C(=O)c3ccccc3C2=O)nc1`, the growth in test [1] is 91%; in test [2] it was 103%; in test [3], 137%; in [4] it was 126%; in test [5], 105%; in test [6], 120%. The values for the growth in test [7], in test [8] and in test [9] were 108%, 109% and 104%, respectively.
Take `COc1cc(C2NC(c3ccc(Cl)cc3)C(C)C(=NC(=O)c3cnccn3)C2C)cc(OC)c1OC` (centres undefined): the growth in test [1] is 99.3%; in test [2] it was 107%; in test [3], 83%; in test [4], 103%; in [5], 102%; in [10], 84.7%. In addition, the growth was 92.4% in test [7], 85.3% in [8] and 106% in [9].
On to `CC/C(=C\c1ccc(N(C)C)cc1)c1ccncc1`, for which the growth in test [1] was 63.5%; in test [2] it was 52.6%; in test [3], 57.6%; in [4], 73.6%; in test [5], 59.4%; in test [10], 43.4%. Further, the growth is 38.7% in test [8] and 22.8% in test [9].
For `CCCCCCC(C)(O)c1ccccc1` (centres undefined), the growth in test [1] was 101%; in test [2], 96.7%; in test [3], 80.3%; in test [4], 106%; in test [5], 103%; in test [10] it was 96.8%. For the same molecule, the growth in test [7] was 91.9%; in test [9] it was 97.6%.
For the molecule `Cc1nc(N)[nH]c(=O)c1C`, the growth in test [1] is 100%; in test [2], 87.4%; in test [3], 107%; in test [4], 137%; in test [5], 111%; in test [6], 216%. The growth is 94.7% in [7], 150% in [8] and 92.2% in test [9].
Consider `COc1ccc2nc3cc(Cl)ccc3c(Nc3cc(C(C)C)c(O)cc3C)c2c1`, for which the growth was 25% in test [1]; 54.9% in [2]; -6.15% (active) in [3]; 15.7% in [4]; 61.6% in test [5]; 60.2% in test [6]. In addition, the results for the growth in test [7], in [8] and in test [9] were -25.9% (active), 18% and 16.9%, respectively.
Consider `O=C1/C(=N/O)CCc2ccccc21`, for which the growth in test [1] is 88.8%; in [2], 96.1%; in test [3] it was 66.4%; in test [4], 151%; in test [5], 88.9%; in [10] it was 102%. The growth in test [7] is 4.19% (active); in [9], 113%.
With `CCCCOc1ccc(C(C)(C)c2ccc(OCCCC)cc2)cc1`, the growth was 143% in test [1]; 100% in test [2]; 80.5% in test [3]; 107% in test [4]; 109% in [5]; 126% in test [6]. Moreover, the growth is 97.7% in test [7] and 99.7% in test [8].
